Here are results for eight compounds from PubChem BioAssay AID1508601 (ICCB-Longwood Screening Facility, Harvard Medical School, 2020).

The nature of experiment [1]: p53 stabilisation in HPV-positive human cells, imaging, p53-positive nuclei imaging, 24 h, 48 h (AID 1508601). As to conditions: 24/48 h.
In experiment [2] the target is Cellular tumor antigen p53 (Homo sapiens) (UniProt P04637). The experiment is described as above. As to conditions: 24/48 h, stronger effect = higher value.
[3] abbreviates: measured here: cell number at 24 h, Library stock concentration: 500 nM.
Setting [4] is: measured here: cell number at 24 h, Library stock concentration: 1.5 uM.
Setting [5] is: measured here: cell number at 24 h, Library stock concentration: 4.6 uM.
[6] abbreviates: measured here: cell number at 24 h, Library stock concentration: 13.7 uM.
Setting [7] is: measured here: cell number at 24 h, Library stock concentration: 41 uM.
The mark [8] stands for this setting: measured here: cell number at 24 h, Library stock concentration: 123 uM.
The mark [9] stands for this setting: measured here: cell number at 24 h, Library stock concentration: 370 uM.
The mark [10] stands for this setting: measured here: cell number at 24 h, Library stock concentration: 1.111 mM.
[11] abbreviates: measured here: cell number at 24 h, Library stock concentration: 3.33 mM.
Setting [12] is: measured here: cell number at 24 h, Library stock concentration: 3.333 mM.
Setting [13] is: measured here: cell number at 24 h, Library stock concentration: 10 mM.
Where [14] appears, read: measured here: cell number at 48 h, Library stock concentration: 500 nM.
The mark [15] stands for this setting: measured here: cell number at 48 h, Library stock concentration: 1.5 uM.
The mark [16] stands for this setting: measured here: cell number at 48 h, Library stock concentration: 4.6 uM.
Where [17] appears, read: measured here: cell number at 48 h, Library stock concentration: 13.7 uM.
Setting [18] is: measured here: cell number at 48 h, Library stock concentration: 41 uM.
Setting [19] is: measured here: cell number at 48 h, Library stock concentration: 123 uM.
[20] abbreviates: measured here: cell number at 48 h, Library stock concentration: 370 uM.
Where [21] appears, read: measured here: cell number at 48 h, Library stock concentration: 1.111 mM.
Where [22] appears, read: measured here: cell number at 48 h, Library stock concentration: 3.33 mM.
The mark [23] stands for this setting: measured here: cell number at 48 h, Library stock concentration: 3.333 mM.
Setting [24] is: measured here: cell number at 48 h, Library stock concentration: 10 mM.
The mark [25] stands for this setting: Library stock concentration: 500 nM.
The mark [26] stands for this setting: Library stock concentration: 1.5 uM.
The mark [27] stands for this setting: Library stock concentration: 4.6 uM.
Setting [28] is: Library stock concentration: 13.7 uM.
[29] abbreviates: Library stock concentration: 41 uM.
[30] abbreviates: Library stock concentration: 123 uM.
[31] abbreviates: Library stock concentration: 370 uM.
Where [32] appears, read: Library stock concentration: 1.111 mM.
The mark [33] stands for this setting: Library stock concentration: 3.33 mM.
Where [34] appears, read: Library stock concentration: 3.333 mM.
Where [35] appears, read: Library stock concentration: 10 mM.
[36] abbreviates: measured here: p53 positive nuclei at 24 h, Library stock concentration: 500 nM.
Setting [37] is: measured here: p53 positive nuclei at 24 h, Library stock concentration: 1.5 uM.
Where [38] appears, read: measured here: p53 positive nuclei at 24 h, Library stock concentration: 4.6 uM.
The mark [39] stands for this setting: measured here: p53 positive nuclei at 24 h, Library stock concentration: 13.7 uM.
The mark [40] stands for this setting: measured here: p53 positive nuclei at 24 h, Library stock concentration: 41 uM.
Setting [41] is: measured here: p53 positive nuclei at 24 h, Library stock concentration: 123 uM.
[42] abbreviates: measured here: p53 positive nuclei at 24 h, Library stock concentration: 370 uM.
[43] abbreviates: measured here: p53 positive nuclei at 24 h, Library stock concentration: 1.111 mM.
The mark [44] stands for this setting: measured here: p53 positive nuclei at 24 h, Library stock concentration: 3.33 mM.
[45] abbreviates: measured here: p53 positive nuclei at 24 h, Library stock concentration: 3.333 mM.
Setting [46] is: measured here: p53 positive nuclei at 24 h, Library stock concentration: 10 mM.
Setting [47] is: measured here: cell number at 24 h, concentration not given here.
The mark [48] stands for this setting: measured here: cell number at 48 h, concentration not given here.
[49] abbreviates: measured here: p53 positive nuclei at 24 h, concentration not given here.

In all, about 5,700 compounds went through this assay and about 85 (1%) were called active. Cut-off read from the data, not from the text of the source: active = p53-positive nuclei above about 36% (passing the limit was not always enough); inactive = the rest. This excerpt belongs to a sample that is enriched for actives.

Chain of Cellular tumor antigen p53 (Homo sapiens) (P04637 whole entry, looked up): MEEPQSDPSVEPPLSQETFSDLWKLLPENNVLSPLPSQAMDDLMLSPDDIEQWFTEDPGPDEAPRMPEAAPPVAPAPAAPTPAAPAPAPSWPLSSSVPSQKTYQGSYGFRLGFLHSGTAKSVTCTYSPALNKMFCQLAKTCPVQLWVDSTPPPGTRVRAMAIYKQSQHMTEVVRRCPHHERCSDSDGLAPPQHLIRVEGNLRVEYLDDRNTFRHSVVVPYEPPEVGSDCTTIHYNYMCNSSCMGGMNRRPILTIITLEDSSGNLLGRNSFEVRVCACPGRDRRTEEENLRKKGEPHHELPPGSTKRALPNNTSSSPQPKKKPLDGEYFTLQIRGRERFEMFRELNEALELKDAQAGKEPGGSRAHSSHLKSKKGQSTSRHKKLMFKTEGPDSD

`CN(NC(=O)CC(=O)NN(C)C(=S)c1ccccc1)C(=S)c1ccccc1`: the nuclei count, normalised in experiment [1] (setting [3]) came out at 98.9%; in experiment [1] (setting [4]), 108%; in experiment [1] (setting [5]), 110%; in experiment [1] (setting [6]), 111%; in experiment [1] (setting [7]), 94.3%; in experiment [1] (setting [8]), 64.8%. Further, the nuclei count, normalised in experiment [1] (setting [9]) is 60.9%; in experiment [1] (setting [10]), 60.4%; in experiment [1] (setting [11]), 51.3%; in experiment [1] (setting [12]), 54.8%; in experiment [1] (setting [13]) it was 54.4%; in experiment [1] (setting [14]), 104%. The nuclei count, normalised in experiment [1] (setting [15]) stood at 107%; in experiment [1] (setting [16]), 108%; in experiment [1] (setting [17]) it was 110%; in experiment [1] (setting [18]), 100%; in experiment [1] (setting [19]), 63.4%; in experiment [1] (setting [20]), 55%. Moreover, the nuclei count, normalised in experiment [1] (setting [21]) amounted to 52.6%; in experiment [1] (setting [22]), 44.1%; in experiment [1] (setting [23]), 48.4%; in experiment [1] (setting [24]), 43.1%. Moreover, the p53-positive nuclei, normalised is 0.0337% (inactive) in experiment [2] (setting [25]); -0.251% (inactive) in experiment [2] (setting [26]); 0.0195% (inactive) in experiment [2] (setting [27]); 0.51% (inactive) in experiment [2] (setting [28]); 5.45% (inactive) in experiment [2] (setting [29]); 37% (active) in experiment [2] (setting [30]). The p53-positive nuclei, normalised in experiment [2] (setting [31]) is 48.3% (active); in experiment [2] (setting [32]) it was 55.8% (active); in experiment [2] (setting [33]) it was 56.4% (active); in experiment [2] (setting [34]), 64.9% (active); in experiment [2] (setting [35]), 64.3% (active); in experiment [2] (setting [36]) it was -0.0555%. The p53-positive nuclei, normalised was -0.0139% in experiment [2] (setting [37]); -0.119% in experiment [2] (setting [38]); 1.05% in experiment [2] (setting [39]); 14.4% in experiment [2] (setting [40]); 69.4% in experiment [2] (setting [41]); 85.7% in experiment [2] (setting [42]). Moreover, the p53-positive nuclei, normalised turned out to be 93.5% in experiment [2] (setting [43]), 80.8% in experiment [2] (setting [44]), 103% in experiment [2] (setting [45]) and 104% in experiment [2] (setting [46]).

On to `O=C(O)CCNC(=O)c1ccccc1`, for which the nuclei count, normalised worked out at 113% in experiment [1] (setting [11]), 110% in experiment [1] (setting [47]), 105% in experiment [1] (setting [22]) and 110% in experiment [1] (setting [48]). The p53-positive nuclei, normalised in experiment [2] (setting [33]) was 0.0364% (inactive); in experiment [2] (concentration not given here) it was 0.0211% (inactive); in experiment [2] (setting [44]), -0.327%; in experiment [2] (setting [49]), -0.211%.

Regarding `O=C(O)c1ccccc1`, the nuclei count, normalised in experiment [1] (setting [11]) stood at 99.7%; in experiment [1] (setting [22]), 99.1%. Moreover, the p53-positive nuclei, normalised in experiment [2] (setting [33]) is -0.166% (inactive); in experiment [2] (setting [44]) it was -0.28%.

Turning to `CCCCCC(=O)/C=C/[C@H]1[C@H](O)CC(=O)[C@@H]1CCCCCCC(=O)O`, the nuclei count, normalised in experiment [1] (setting [47]) and in experiment [1] (setting [48]) was 107% throughout. For the same compound, the p53-positive nuclei, normalised was -0.0323% (inactive) in experiment [2] (concentration not given here) and -0.0183% in experiment [2] (setting [49]).

With `CCCCCNC(=O)N1CCC2(CC1)Nc1ccccc1N(CC1CC1)C2=O`, the nuclei count, normalised in experiment [1] (setting [47]) stood at 105%; in experiment [1] (setting [48]), 110%. In addition, the values for the p53-positive nuclei, normalised in experiment [2] (concentration not given here) and in experiment [2] (setting [49]) were -0.23% (inactive) and -0.154%, respectively.

For the compound `O=C(O)c1ccc(C=C2SC(=S)N(c3cccc(C(F)(F)F)c3)C2=O)cc1`, the nuclei count, normalised in experiment [1] (setting [11]) was 76.4%; in experiment [1] (setting [22]), 78.4%. Moreover, the values for the p53-positive nuclei, normalised in experiment [2] (setting [33]) and in experiment [2] (setting [44]) were -0.0579% (inactive) and -0.316%, respectively.

As for `COc1ccc(N2C(=O)C(=Cc3ccc([N+](=O)[O-])s3)SC2=S)cc1`, the nuclei count, normalised in experiment [1] (setting [3]) was 117%; in experiment [1] (setting [4]), 113%; in experiment [1] (setting [5]) it was 108%; in experiment [1] (setting [6]) it was 110%; in experiment [1] (setting [7]), 105%; in experiment [1] (setting [8]), 88.7%. Further, the nuclei count, normalised in experiment [1] (setting [9]) came to 69.2%; in experiment [1] (setting [10]), 62.1%; in experiment [1] (setting [12]) it was 48.5%; in experiment [1] (setting [13]) it was 37.6%; in experiment [1] (setting [14]) it was 110%; in experiment [1] (setting [15]) it was 106%. Moreover, the nuclei count, normalised in experiment [1] (setting [16]) was determined as 107%; in experiment [1] (setting [17]), 104%; in experiment [1] (setting [18]), 108%; in experiment [1] (setting [19]), 87.8%; in experiment [1] (setting [20]) it was 59.1%; in experiment [1] (setting [21]), 49.4%. Besides, the nuclei count, normalised came to 31.9% in experiment [1] (setting [23]) and 24.4% in experiment [1] (setting [24]). The p53-positive nuclei, normalised in experiment [2] (setting [25]) is 0.221% (inactive); in experiment [2] (setting [26]) it was 0.0846% (inactive); in experiment [2] (setting [27]) it was 0.192% (inactive); in experiment [2] (setting [28]), -0.0302% (inactive); in experiment [2] (setting [29]), 0.353% (inactive); in experiment [2] (setting [30]), 5.11% (inactive). The p53-positive nuclei, normalised in experiment [2] (setting [31]) is 28.8% (inactive); in experiment [2] (setting [32]) it was 38.4% (inactive); in experiment [2] (setting [34]), 79.8% (active); in experiment [2] (setting [35]), 117% (active); in experiment [2] (setting [36]), -0.0612%; in experiment [2] (setting [37]), 0.0572%. The p53-positive nuclei, normalised in experiment [2] (setting [38]) came to 0.0046%; in experiment [2] (setting [39]), 0.00591%; in experiment [2] (setting [40]) it was 0.0741%; in experiment [2] (setting [41]), 5.3%; in experiment [2] (setting [42]), 28.7%; in experiment [2] (setting [43]), 41.6%. Also, the p53-positive nuclei, normalised in experiment [2] (setting [45]) was determined as 85.9%; in experiment [2] (setting [46]), 121%.

Consider `C/C=C/C(=O)O[C@H](COCCCCCCCCCCCCCCCC)COP(=O)([O-])OCC[N+](C)(C)C`, for which the nuclei count, normalised in experiment [1] (setting [47]) was determined as 91.3%; in experiment [1] (setting [48]), 103%. Further, the p53-positive nuclei, normalised in experiment [2] (concentration not given here) was -0.0567% (inactive); in experiment [2] (setting [49]) it was 0.0947%.
